From PubChem BioAssay (NCI)
Compounds without any hit were thinned out: in the full panel of roughly 79,000, 15% have a hit. No stated cut-off is given here; in the data, active means growth inhibition above about 70%; inactive means the rest.

Experiments:
[1] = NCI Yeast Anticancer Drug Screen. Data for the rad50 strain (AID 155);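 further: 0% = growth of vehicle-only cultures of the same strain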; conditions: S. cerevisiae rad50 strain growth inhibition; at 50.0 µM; stronger effect = higher value
How it was run: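 Relative growth inhibition (compound vs vehicle) was measured in yeast with a defined repair-gene alteration.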

[2] = NCI Yeast Anticancer Drug Screen. Data for the mec2-1 strain (AID 157); conditions: S. cerevisiae mec2-1 strain, at 50.0 µM, stronger effect = higher value
How it was run: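 Vehicle-treated cultures served as reference for growth inhibition of compound-exposed mec2-1 yeast.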

[3] = NCI Yeast Anticancer Drug Screen. Data for the sgs1 mgt1 strain (AID 161);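 further: 0% = growth of cultures given vehicle only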; conditions: S. cerevisiae sgs1 mgt1 strain, at 50.0 µM, stronger effect = higher value
How it was run: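 Test agents were incubated with a DNA-repair-mutant yeast strain. Growth was then read and compared against vehicle-treated controls.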

[4] = NCI Yeast Anticancer Drug Screen. Data for the cln2 rad14 strain (AID 165);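 further: 0% = growth equal to vehicle treated cultures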; conditions: S. cerevisiae cln2 rad14 strain, at 50.0 µM, stronger effect = higher value
How it was run: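 Each compound was tested on cln2 rad14 yeast. Inhibition of growth was calculated against vehicle-exposed controls.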

[5] = NCI Yeast Anticancer Drug Screen. Data for the bub3 strain (AID 167); conditions: S. cerevisiae bub3 mutant strain, at 50.0 µM, stronger effect = higher value
How it was run: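 Screening used yeast with an engineered genetic alteration affecting cell cycle control. Compound-exposed cultures were compared with vehicle cultures, and reduced growth was taken as inhibition.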

[6] = NCI Yeast Anticancer Drug Screen. Data for the mlh1 rad18 strain (AID 175); conditions: S. cerevisiae mlh1 rad18 strain growth inhibition; at 50.0 µM; stronger effect = higher value
How it was run: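 Vehicle-treated cultures served as the reference for growth inhibition in a yeast strain carrying DNA damage repair alterations exposed to each compound.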

Measured: growth inhibition

CC(=O)Nc1ccc(S(=O)(=O)NN)cc1
inactive: [1] -15.7% | [2] -12.1% | [3] -4.75% | [4] 10.2% | [5] 5.25% | [6] 9.1%

N#C/C=C\c1ccc(F)cc1
inactive: [1] 27.1% | [2] 9.7% | [3] 17.1% | [4] 3.35% | [5] 10.8% | [6] 12.2%

CC(=O)OC1C(C)OC(n2cnc3c(=O)[nH]cnc32)C1OC(C)=O (stereo not given)
inactive: [1] 2.95% | [2] -15.6% | [3] -0.45% | [4] -3.45% | [5] -2% | [6] 10.8%

CNc1nc(=S)nc(-c2ccccc2)s1
inactive: [1] 11.7% | [2] 13.3% | [3] 11.3% | [4] -8.45% | [5] 11.8% | [6] -9.6%

O=C(O)CNC(=O)c1ccc2cc(C(=O)N3CC(CCl)c4ccc([N+](=O)[O-])cc43)[nH]c2c1 (stereo not given)
inactive: [1] -6.45% | [2] -4% | [3] -3.95% | [4] -0.1% | [5] -34.3% | [6] -35%

COc1ccc(N=Nc2c(-c3ccccc3)nn(C(=O)CC(=O)Nc3cccc(Cl)c3)c2-c2ccccc2)cc1
inactive: [1] -2.65% | [2] 5.9% | [3] -6.3% | [4] 12.6% | [5] 26.3% | [6] -13.5%

Nc1c(Br)cc2c([nH]c(=O)c3cc(Br)ccc32)c1Br
inactive: [1] 47.1% | [2] 32.2% | [3] 27.1% | [4] 27.8% | [5] 8.75% | [6] 32.1%

CC(=O)OC1COC(N2C(=O)C(=O)c3cc(Br)c([N+](=O)[O-])cc32)C(OC(C)=O)C1OC(C)=O (stereo not given)
inactive: [1] 14.3% | [2] 12.2% | [3] -10.6% | [4] -1.9% | [5] -9.6% | [6] 1.3%

CC(C)(C)C1=CC(=O)CCC1
inactive: [1] -37.6% | [2] -31.2% | [3] -16.4% | [4] -8.1% | [5] -26.9% | [6] 5.65%

O=C(O)/C=C/C(=O)Nc1cccc(C(F)(F)F)c1
inactive: [1] -3.5% | [2] 0.35% | [3] -17.5% | [4] -6.85% | [5] -15.7% | [6] -9.7%

CCOC(=O)/C(=C(/C)N=Cc1ccccc1[N+](=O)[O-])C(NN=O)c1ccccc1[N+](=O)[O-] (stereo not given)
inactive: [1] 11.9% | [2] 4.85% | [3] -9.55% | [4] 8.5% | [5] -5% | [6] 17.8%

CC(=O)Nc1ccccc1-c1nc2cccnc2[nH]c1=O
inactive: [1] -9.6% | [2] 6.15% | [3] 2.65% | [4] -5.35% | [5] -1.85% | [6] -11.9%

CCOC(=O)c1ccc2c3c(ccc([N+](=O)[O-])c13)CC2
inactive: [1] -7% | [2] -6.25% | [3] -14% | [4] -1.9% | [5] 18.5% | [6] -8.35%

CCCCCCN(CCCCCC)C1=CC(=O)C(=O)c2ccccc21
inactive: [1] 52.9% | [2] 31.8% | [3] 48.4% | [4] 60% | [5] 35.1% | [6] 54.2%

O=C(O)CNc1ccc(C(=O)O)cc1
inactive: [1] -20.9% | [2] -10.1% | [3] -11.3% | [4] 41.1% | [5] -51.7% | [6] -11.7%

COc1ccc2c(c1)C(=O)[C@]1(C)C3(C)OC(=O)C(c4ccccc43)[C@]21C (stereo not given in full)
inactive: [1] 2.6% | [2] -8.6% | [3] -13.8% | [4] 9.3% | [5] -17.6% | [6] 12.6%

OCCNNCCO
inactive: [1] 13.3% | [2] 1.05% | [3] -14.7% | [4] -8.85% | [5] 15.1% | [6] 1.9%

CCCCCCCC(=O)NS(=O)(=O)c1ccccc1
inactive: [1] 31.7% | [2] 20.7% | [3] 27.8% | [4] 52.2% | [5] 37.2% | [6] 39.8%

COc1ccc(NC(=S)N(CCC#N)C2CCCCC2)cc1
inactive: [1] -1.1% | [2] -24.3% | [3] -3% | [4] 16.8% | [5] -1.5% | [6] -4.05%

C=CC1=C(C)C2=NC1=CC1=NC(=CC3=C(C)C4=C(O)CC(=C5NC(=C2)C(C)C5CCC(=O)OC)C4=N3)C(CC)=C1C (stereo not given)
inactive: [1] 8.85% | [2] -1.5% | [3] 19.4% | [4] 3.65% | [5] -2.05% | [6] 22.2%
